# Hit rate of the full screen: of about 310,000 compounds, about 14,000 (4.5%) showed an effect of 50% or more. Effects have a minus sign here. The entries come from a sample that favours strong results as a whole.
# Target: human ether-à-go-go-related gene (hERG) potassium channel (human, UniProt Q12809)
# Experiment: primary screen, population patch clamp on CHO cells stably expressing hERG; higher = less effect of the substance
# 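Note: peak tail current of the secondary pulse compared with the same well before compound.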
# Chain of human ether-à-go-go-related gene (hERG) potassium channel (Q12809 whole entry, looked up): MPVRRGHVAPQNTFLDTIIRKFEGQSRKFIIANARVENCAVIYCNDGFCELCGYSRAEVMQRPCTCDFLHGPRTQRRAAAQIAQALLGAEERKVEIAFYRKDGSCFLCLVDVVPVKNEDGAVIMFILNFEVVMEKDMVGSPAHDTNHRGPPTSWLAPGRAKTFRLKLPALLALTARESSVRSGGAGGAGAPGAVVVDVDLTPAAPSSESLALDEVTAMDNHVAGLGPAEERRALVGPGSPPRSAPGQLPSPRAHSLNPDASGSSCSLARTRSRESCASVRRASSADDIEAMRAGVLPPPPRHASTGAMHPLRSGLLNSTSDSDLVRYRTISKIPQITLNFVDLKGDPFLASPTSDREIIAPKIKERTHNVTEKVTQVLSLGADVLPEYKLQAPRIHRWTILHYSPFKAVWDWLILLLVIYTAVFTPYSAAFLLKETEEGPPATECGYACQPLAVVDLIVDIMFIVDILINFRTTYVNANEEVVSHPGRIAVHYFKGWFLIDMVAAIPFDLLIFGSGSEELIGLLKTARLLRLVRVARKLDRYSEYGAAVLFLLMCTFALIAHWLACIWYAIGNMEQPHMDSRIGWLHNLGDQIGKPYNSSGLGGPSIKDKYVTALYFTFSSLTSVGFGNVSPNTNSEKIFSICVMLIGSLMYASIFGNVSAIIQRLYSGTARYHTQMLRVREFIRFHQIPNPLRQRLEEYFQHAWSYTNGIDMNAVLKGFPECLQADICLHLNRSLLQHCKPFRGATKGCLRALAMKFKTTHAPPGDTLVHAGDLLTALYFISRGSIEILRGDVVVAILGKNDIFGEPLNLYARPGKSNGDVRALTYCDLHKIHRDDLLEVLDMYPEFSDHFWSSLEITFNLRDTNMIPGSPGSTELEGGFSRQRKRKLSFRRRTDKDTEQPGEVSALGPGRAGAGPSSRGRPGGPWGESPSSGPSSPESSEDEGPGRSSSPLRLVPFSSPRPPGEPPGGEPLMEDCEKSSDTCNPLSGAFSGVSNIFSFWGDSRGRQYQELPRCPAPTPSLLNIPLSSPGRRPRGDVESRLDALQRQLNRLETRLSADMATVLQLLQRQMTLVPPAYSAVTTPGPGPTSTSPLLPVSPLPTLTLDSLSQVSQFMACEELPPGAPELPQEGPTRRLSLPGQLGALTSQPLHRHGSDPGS
row,Structure (SMILES),"hERG current change (%, negative = inhibition) at 10uM [%]"
1,Cc1ccc2c(c1)C1CN(C)CCC1N2C(=O)c1cccc(S(=O)(=O)N(C)C)c1.c1ccccc1 (stereo not drawn),-25
2,CNC(=O)CCN(Cc1ccco1)S(=O)(=O)c1ccc(OC)c(OC)c1,14.1
3,CC(c1nnc(SCC(=O)NC(=O)NCc2ccco2)n1-c1ccc(Cl)cc1)N(C)C (stereo not drawn),-8.66
4,O=C(CCC1CCCC1)N1CCN(C(=O)COc2ccccc2)CC1,-28.8
5,CC(C)Sc1nsc2nc(=O)c(/C=C3\C=Nc4ccccc43)c(N)n12,11.7
6,CCOC(=O)N1CCN(C(=O)CSCC(=O)Nc2nc(-c3ccccc3)cs2)CC1,-50.5
7,COc1ccc(Br)cc1/C=C(\C(=O)O)c1ccc(S(=O)(=O)N2CCCCC2)s1,0.483
8,O=C(N/C(=C\c1ccccc1)C(=O)N1CCOCC1)c1ccccc1Br,17.9
9,O=C(NCCc1csc(-c2cccnc2)n1)c1cccc(Cl)c1,-17.7
10,CCCCC(CC)C(=O)Nc1ccc(Nc2ccccc2)cc1 (stereo not drawn),-12.8
11,CN1CCN(C(=O)c2ccc(OCCOc3ccccc3)cc2)CC1,-9.69
12,CCOC(=O)c1ccc(-n2c(CN3CCN(CC)CC3)nc3ccc([N+](=O)[O-])cc3c2=O)cc1,-55
13,O=c1[nH]c(=O)n(-c2ccccc2F)c(O)c1C=NCCC1=CCCCC1,25.6
14,CCC1Oc2ccccc2N(CC(=O)NCCCN2CCN(CC)CC2)C1=O (stereo not drawn),2.97
15,CC1CCN(C(=O)COC(=O)c2cc3ccccc3cc2O)CC1,3.92
16,O=C(Nc1cc(S(=O)(=O)N2CCOCC2)ccc1N1CCOCC1)c1cnccn1,-42.7
17,Cc1cccc(-c2ocnc2C(=O)Nc2ccccc2C(=O)N2CCCC2)c1,-37
18,Cc1ccc2cccnc2c1N,4.5
19,COC(=O)c1ccc(OCC(O)CN2CCOCC2)cc1 (stereo not drawn),15
20,C=CCN(C(=O)C1CC(=O)N(C2CCCC2)C1)c1nc(-c2ccc(S(C)(=O)=O)cc2)cs1 (stereo not drawn),-47.1
21,Cc1cc(NC(=O)COc2cccc(Oc3ccccc3)c2)no1,13.5
22,O=C(O)C1(c2ccccc2)CCN(S(=O)(=O)c2ccc(F)c(F)c2)CC1,2.44

row,Structure (SMILES),"hERG current change (%, negative = inhibition) at 10uM [%]"
1,COc1ccc(NC(=O)NC2CC3CCCC(C2)N3Cc2ccccc2)cc1 (stereo not drawn),-50.1
2,Cc1csc(NC(=O)CSc2nnc(C)n2Cc2ccco2)n1,-1.85
3,O=C(c1ccccc1Cl)N1CCN(Cc2ccc3c(c2)OCO3)CC1,-21.1
4,CC(NC(=O)c1ccco1)C12CC3CC(CC(C3)C1)C2 (stereo not drawn),-50.1
5,CCn1c(NC(=O)c2ccc(F)cc2)c2ccccc2nc1=O,-11.7
6,CCOC(=O)c1ccc(-n2c(CN3CCN(CCO)CC3)nc3ccc([N+](=O)[O-])cc3c2=O)cc1,-25.1
7,COc1ccccc1NS(=O)(=O)c1ccc(C)c(C(=O)NCC2(N(C)C)CCCCC2)c1,-42.9
8,Cc1ccc2nc(NC(=O)c3ccc(-c4nc5ccccc5s4)s3)sc2c1,0.614
9,CCS(=O)(=O)N1N=C(c2cccc(NS(C)(=O)=O)c2)CC1c1ccccc1 (stereo not drawn),-16.9
10,O=C(NCCc1cccc(F)c1)/C(=C/c1cccnc1)NC(=O)c1ccccc1,-36.4
11,COc1ccc(-c2c3c(=O)n(C)c(=O)n(C)c3cn2N2CCOCC2)cc1,-52.3
12,CCOC(=O)C1CCN(C2=NC(=O)/C(=C/c3ccc(OC)c(OC)c3)S2)CC1,-17.8
13,COc1ccc(CC(O)CC2c3c(cc4c(c3OC)OCO4)CCN2C)cc1.Cl (stereo not drawn),-78.9
14,Cc1cnc(=O)[nH]c1SCc1cccc([N+](=O)[O-])c1,2.35
15,O=C(COc1cc(F)ccc1[N+](=O)[O-])Nc1ccc(N2CCOCC2)cc1,7.65
16,O=C1NCC(COc2ccc(Cl)cc2)O1 (stereo not drawn),48.4
17,Cc1nc(NCc2ccco2)c2c3c(sc2n1)CCC3,-24.3
18,O=C(Nc1nc(-c2ccc(F)cc2)cs1)c1cnccn1,-0.514
19,CCOc1ccc(CN2CCN(Cc3cccn3-c3ncccn3)CC2CCO)cc1 (stereo not drawn),-78.3
20,CCCN(CCC)CC(O)COc1ccc2c(c1)OCO2.Cl (stereo not drawn),-28.8
21,Clc1ccccc1/C=C/C=N/Nc1nc(N2CCOCC2)nc(N2CCOCC2)n1,-58.4
22,CC(=O)c1ccc(NS(=O)(=O)c2cccc(C)c2)cc1,-1.86

row,Structure (SMILES),"hERG current change (%, negative = inhibition) at 10uM [%]"
1,O=C(N[C@H]1CCC(=O)N([C@H](CSc2ccccc2)Cc2ccccc2)CC1)OCc1ccccc1,-37.6
2,CNC(=O)c1c(NC(=O)c2ccc(S(=O)(=O)N3CCCC3)cc2)sc2c1CCN(C(C)C)C2,2.7
3,CCN1CCN(CC(=O)c2ccc(C)cc2)CC1,8.76
4,COc1ccc2nc(N3C(=O)CC(Cc4cc(C)cc(C)c4)C3=O)sc2c1 (stereo not drawn),9.23
5,CCN1CCCC1CNC(=O)c1csc2c1CCCC2 (stereo not drawn),-38.9
6,CN1CCc2nc(SCC(=O)Nc3ccc(Cl)cc3)c(C#N)cc2C1,-38.4
7,COc1ccc(CNc2ccc(S(N)(=O)=O)cc2)cc1,-52.6
8,O=C(CN(C1CCCCC1)S(=O)(=O)c1ccc(F)cc1)NCc1ccncc1,-41.9
9,O=C(Cn1cc(Cl)ccc1=O)c1ccc(Cl)cc1,11.7
10,Cc1ccc(C)c(CN2C(=O)CSc3ccc(C(=O)NCC(C)CN4CCC(C)CC4)cc32)c1 (stereo not drawn),-75.8
11,O=C(c1ccccc1)c1ccc(OCC(O)CN2CCCC2)cc1 (stereo not drawn),-45.3
12,Cc1ccc(S(=O)(=O)Oc2ccc(/C=C3\N=C(c4cccc(C)c4)OC3=O)cc2)cc1,1.5
13,CCC1CCCCN1C(=O)COC(=O)CN(C)S(=O)(=O)c1ccc(NC(C)=O)cc1 (stereo not drawn),7.22
14,CC(=O)c1cccc(CN2CCC(n3nccc3NC(=O)CCc3ccccc3)CC2)c1,-25.1
15,CCOC(=O)c1c(NCc2ccccc2)n[nH]c1C,5
16,Cn1c(=O)[nH]c(=O)c2c1nc(N1CCN(Cc3ccccc3)CC1)n2CCSc1ncccn1,-25.7
17,CC(C)NC(=O)C1CCN(C2CCN(Cc3nc4ccccc4s3)CC2)CC1,-65.2
18,O=C(NCc1cn2ccsc2n1)c1c(F)cccc1Cl,7.32
19,CCOc1ccc(N(C(=O)c2ccc(S(=O)(=O)N3CCCC3)cc2)C2C=CS(=O)(=O)C2)cc1 (stereo not drawn),-51.9
20,CCOC(=O)C1CCCN(C(=O)c2cccc(N3C(=O)c4ccccc4C3=O)c2)C1 (stereo not drawn),-18.4
21,Cc1cccc(C)c1NC(=O)CSc1nnc(-c2ccoc2C)n1CCc1ccccc1,-46.3
22,OC(COc1ccc(OCC(O)CN2CCCCC2)cc1)CN1CCCCC1 (stereo not drawn),15.9

row,Structure (SMILES),"hERG current change (%, negative = inhibition) at 10uM [%]"
1,O=C1CC(c2ccc(F)cc2)CC(O)=C1C=NCCN1CCN(C(=O)Nc2ccccc2)CC1 (stereo not drawn),-67.8
2,O=C(c1ccc(Cl)cc1)C1CCCN(Cc2cnn(-c3ccccc3)c2)C1 (stereo not drawn),-74.6
3,Cn1c(=O)[nH]c(=O)c2c1nc(N1CCCC1)n2CCCSc1nc2ccccc2o1,-25.4
4,CN1CCN(c2ccc(-c3cccc(NC(=O)COc4ccc(Cl)cc4)c3)nn2)CC1,-50.7
5,CN1CCN(C(=O)C2=C[C@@H](c3coc4ccccc4c3=O)C[C@@H](OCCCCO)O2)CC1,0.749
6,CC1CCN(CC(O)COc2ccc(-c3ccccc3)cc2)CC1.Cl (stereo not drawn),-81
7,COc1cc(O)c(C(CCN2CCCC2)c2ccc(N(C)C)cc2)c(OC)c1 (stereo not drawn),-10
8,CCC(CC)c1nn2c(N)c(/C=C3\C=Nc4ccccc43)c(=O)nc2s1,0.567
9,CCOc1ccc(NCc2cccn2-c2nnc(N3CCC(C(=O)NCCCN4C(C)CCCC4C)CC3)s2)cc1 (stereo not drawn),-69.3
10,COC(=O)c1ccc(Cn2c(CN3CCOCC3)nc3ccccc3c2=O)o1,-5.56
11,COc1ccc2nc(C)cc(NCCN3CCOCC3)c2c1,15.4
12,Cn1c(SCC(=O)NNC(=O)c2ccccc2O)nnc1-c1ccccc1,18
13,O=C(c1cc2cc(F)ccc2[nH]1)N1CCN(c2ccc(F)cc2)CC1,-4.93
14,Cc1ccc(S(=O)(=O)N(C)C)cc1NC(=O)COC(=O)CCC(=O)c1cccs1,-21.8
15,Cc1cccc(OCC(=O)NCC(=O)N/N=C/c2ccc(N(C)C)cc2)c1,0.0886
16,Cc1ccc(SCCN2CCC(NC(=O)OCc3ccccc3)CCC2=O)cc1 (stereo not drawn),-50.1
17,Clc1cc(Br)ccc1OCCN1CCOCC1.O=C(O)C(=O)O,-2.95
18,O=C(NC(=S)N1CCCC1)c1cccc([N+](=O)[O-])c1,19.9
19,O=C(Nc1ccc(F)cc1)N1CCN(c2nc3ccccc3s2)CC1,1.48
20,CC(C)(C#N)NC(=O)c1ccco1,4.37
21,N#C/C(=C\c1c(N2CCC(C(N)=O)CC2)nc2ccccn2c1=O)C(=O)NC1CCCCC1,20.9

# Reference: paper PMC4336329 (PLoS ONE, 2015)
